According to PubChem BioAssay AID1159580 (chemical genetic matrix, 2015):
“And” between values parts separate entries of the source, which are not always exact repeats. Identical values can stand only once. Screen size: about 5,500 compounds; about 2,000 (36%) were called active. About 18% were inconclusive and are not listed. Rule as the data show it: active = normalized growth mostly below about 0.91 (no sharp cut-off); inconclusive = no clear call, values can overlap the other calls; inactive = mostly above about 0.92. This is one part of the list.

Assay: chemical genetic growth profiling, strain panel (AID 1159580);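 also: tested at 20 µM; growth read once vehicle control cultures reached saturation at 30 °C; 1 = growth at the plate median or of vehicle wells; lower values mean less growth of the strain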
Details: growth OD
[1] = S. cerevisiae deletion strains, locus YAL013W, strain DEP1, hits give low values
[2] = S. cerevisiae deletion strains, locus YBR229C, strain ROT2, hits give low values
[3] = S. cerevisiae deletion strains, locus YDL101C, strain DUN1, hits give low values
[4] = S. cerevisiae deletion strains, locus YDR150W, strain NUM1, hits give low values
[5] = S. cerevisiae deletion strains, locus YEL061C, strain CIN8, hits give low values
[6] = S. cerevisiae deletion strains, locus YGR078C, strain PAC10, hits give low values
[7] = S. cerevisiae deletion strains, locus YGR229C, strain SMI1, hits give low values
[8] = S. cerevisiae deletion strains, locus YHR030C, strain SLT2, hits give low values
[9] = S. cerevisiae deletion strains, locus YJR043C, strain POL32, hits give low values
[10] = S. cerevisiae deletion strains, locus YJR075W, strain HOC1, hits give low values
[11] = S. cerevisiae deletion strains, locus YLR039C, strain RIC1, hits give low values
[12] = S. cerevisiae deletion strains, locus YLR262C, strain YPT6, hits give low values
[13] = S. cerevisiae deletion strains, locus YMR263W, strain SAP30, hits give low values
[14] = S. cerevisiae deletion strains, locus YNL153C, strain GIM3, hits give low values
[15] = S. cerevisiae deletion strains, locus YNL322C, strain KRE1, hits give low values
[16] = S. cerevisiae deletion strains, locus YOL006C, strain TOP1, hits give low values
[17] = S. cerevisiae deletion strains, locus YPL055C, strain LGE1, hits give low values
[18] = S. cerevisiae deletion strains, locus YPL241C, strain CIN2, hits give low values
[19] = S. cerevisiae deletion strains, locus YAL040C, strain CLN3, hits give low values
[20] = S. cerevisiae deletion strains, locus YCL061C, strain MRC1 (second series), hits give low values
[21] = S. cerevisiae deletion strains, locus YDR363W, strain ESC2, hits give low values
[22] = S. cerevisiae deletion strains, locus YER002W, strain NOP16, hits give low values
[23] = S. cerevisiae deletion strains, locus YMR307W, strain GAS1, hits give low values
[24] = S. cerevisiae deletion strains, locus YNL175C, strain NOP13, hits give low values
[25] = S. cerevisiae deletion strains, locus YNL197C, strain WHI3, hits give low values
[26] = S. cerevisiae deletion strains, locus YNL224C, strain SQS1, hits give low values
[27] = S. cerevisiae deletion strains, locus YOR083W, strain WHI5 (second series), hits give low values
[28] = S. cerevisiae deletion strains, locus YHR079C, strain IRE1, hits give low values
[29] = S. cerevisiae deletion strains, locus YJL095W, strain BCK1, hits give low values
[30] = S. cerevisiae deletion strains, locus YJR066W, strain TOR1, hits give low values
[31] = S. cerevisiae deletion strains, locus YLR113W, strain HOG1, hits give low values
[32] = S. cerevisiae deletion strains, locus YNL183C, strain NPR1, hits give low values
[33] = S. cerevisiae deletion strains, locus YOR231W, strain MKK1, hits give low values
[34] = S. cerevisiae deletion strains, locus YPL256C, strain CLN2, hits give low values

Measured: normalized growth

CCN(CC)C(=O)c1[nH]c(C)c(C)c1C
inactive: [1] 1.01 | [2] 1 | S. cerevisiae deletion strains, locus YCL061C, strain MRC1, hits give low values 1.01 | [3] 0.994 | [4] 1.01 | [5] 0.985 | [6] 1.01 | [7] 1.02 | [8] 1 | S. cerevisiae deletion strains, locus YHR087W, strain rtc3, hits give low values 0.998 | [9] 0.997 | [10] 1.01 | [11] 1.02 | S. cerevisiae deletion strains, locus YLR058C, strain SHM2 (second series), hits give low values 1.01 | S. cerevisiae deletion strains, locus YLR085C, strain ARP6, hits give low values 1.03 | [12] 0.995 | S. cerevisiae deletion strains, locus YML094W, strain GIM5, hits give low values 1.02 | S. cerevisiae deletion strains, locus YMR219W, strain ESC1, hits give low values 1.02 | [13] 1.01 | [14] 1 | S. cerevisiae deletion strains, locus YNL298W, strain CLA4 (second series), hits give low values 1.01 | [15] 0.985 | S. cerevisiae deletion strains, locus YNR030W, strain Alg12, hits give low values 1 | [16] 1.04 | [17] 1.02 | [18] 0.994 | S. cerevisiae deletion strains, locus YPR135W, strain CTF4, hits give low values 1.06

COC(=O)[C@@H]1[C@H]2C[C@H]3c4[nH]c5ccccc5c4CCN3C[C@@H]2CC[C@@H]1O
inactive: [1] 0.98 | [19] 1.03 | [20] 0.99 | [4] 1.01 | [21] 0.981 | [22] 1 | [6] 0.987 | [10] 0.98 | [13] 0.987 | [23] 1 | [24] 1 | [25] 0.984 | [26] 0.981 | [15] 0.952 | [27] 0.975 | [17] 0.983

O=C(O)Cc1cnc[nH]1
inactive: [1] 1.04 | [19] 1.04 | [20] 1.02 | [4] 1.04 | [21] 1.02 | [22] 1.01 | [8] 0.992 | [28] 1.01 | [29] 1 | [30] 0.985 | [31] 1 | [14] 1.03 | [24] 1 | [32] 0.938 | [25] 1.01 | [26] 1 | [15] 1.02 | [27] 1.01 | [33] 1 | [18] 1.01 | [34] 1

CC12CCC3c4ccc(OC(=O)c5ccccc5)cc4CCC3C1CCC2O (centres undefined)
active: [12] 0.606
inactive: S. cerevisiae deletion strains, locus YBR021W, strain FUR4, hits give low values 1.06 | [2] 1 | S. cerevisiae deletion strains, locus YCL029C, strain bik1, hits give low values 1 | S. cerevisiae deletion strains, locus YDL035C, strain GPR1, hits give low values 1 | S. cerevisiae deletion strains, locus YDL074C, strain BRE1, hits give low values 0.981 | [3] 0.992 | S. cerevisiae deletion strains, locus YDL134C, strain PPH21, hits give low values 1 | S. cerevisiae deletion strains, locus YDL185W, strain tfp1, hits give low values 0.999 | S. cerevisiae deletion strains, locus YDL192W, strain arf1, hits give low values 0.995 | S. cerevisiae deletion strains, locus YDR101C, strain arx1, hits give low values 0.99 | S. cerevisiae deletion strains, locus YDR162C, strain NBP2, hits give low values 1.02 | S. cerevisiae deletion strains, locus YDR318W, strain mcm21, hits give low values 0.99 | S. cerevisiae deletion strains, locus YDR388W, hits give low values 0.993 | S. cerevisiae deletion strains, locus YDR502C, strain sam2, hits give low values 1 | [5] 1.01 | S. cerevisiae deletion strains, locus YER110C, hits give low values 1 | S. cerevisiae deletion strains, locus YER155C, strain BEM2, hits give low values 1.01 | S. cerevisiae deletion strains, locus YER167W, strain BCK2, hits give low values 1 | S. cerevisiae deletion strains, locus YGL078C, strain dbp3, hits give low values 1 | S. cerevisiae deletion strains, locus YGL086W, strain mad1, hits give low values 1 | S. cerevisiae deletion strains, locus YGL248W, strain PDE1, hits give low values 0.992 | S. cerevisiae deletion strains, locus YGR135W, strain pre9, hits give low values 0.997 | [7] 1.02 | S. cerevisiae deletion strains, locus YGR252W, strain gcn5, hits give low values 1 | [8] 1.01 and 1.03 | S. cerevisiae deletion strains, locus YHR079C, strain IRE1 (second series), hits give low values 1 | [28] 1.05 | S. cerevisiae deletion strains, locus YHR094C, strain hxt1, hits give low values 0.995 | S. cerevisiae deletion strains, locus YHR129C, strain ARP1, hits give low values 1 | S. cerevisiae deletion strains, locus YHR200W, strain rpn10, hits give low values 1 | S. cerevisiae deletion strains, locus YIL066C, strain RNR3, hits give low values 1 | S. cerevisiae deletion strains, locus YIL073C, strain SPO22, hits give low values 1.03 | S. cerevisiae deletion strains, locus YIL125W, strain kgd1, hits give low values 0.994 | S. cerevisiae deletion strains, locus YIR030C, strain dcg1, hits give low values 0.997 | [29] 0.958 and 1.01 | S. cerevisiae deletion strains, locus YJL134W, strain LCB3, hits give low values 1.01 | S. cerevisiae deletion strains, locus YJL168C, strain set2, hits give low values 0.989 | S. cerevisiae deletion strains, locus YJL187C, strain SWE1 (second series), hits give low values 1 | [9] 1.01 | [30] 0.963 | [10] 1.01 | S. cerevisiae deletion strains, locus YKL009W, strain mrt4, hits give low values 1 | S. cerevisiae deletion strains, locus YKL068W, hits give low values 1.01 | S. cerevisiae deletion strains, locus YKL085W, strain MDH1 (second series), hits give low values 1 | S. cerevisiae deletion strains, locus YKL085W, strain MDH1, hits give low values 1 | S. cerevisiae deletion strains, locus YKL190W, strain CNB1, hits give low values 1.01 | S. cerevisiae deletion strains, locus YKR001C, strain vps1, hits give low values 0.945 | [11] 0.755 | S. cerevisiae deletion strains, locus YLR058C, strain SHM2, hits give low values 1.01 | S. cerevisiae deletion strains, locus YLR102C, strain apc9, hits give low values 0.991 | [31] 1.02 | S. cerevisiae deletion strains, locus YLR268W, strain sec22, hits give low values 1 | S. cerevisiae deletion strains, locus YLR330W, strain CHS5, hits give low values 1.02 | S. cerevisiae deletion strains, locus YLR342W, strain FKS1 (second series), hits give low values 0.999 | S. cerevisiae deletion strains, locus YLR371W, strain rom2, hits give low values 0.995 | S. cerevisiae deletion strains, locus YLR418C, strain cdc73, hits give low values 0.949 | S. cerevisiae deletion strains, locus YML016C, strain PPZ1, hits give low values 1.01 | S. cerevisiae deletion strains, locus YML032C, strain rad52, hits give low values 0.992 | S. cerevisiae deletion strains, locus YML124C, strain tub3, hits give low values 0.999 | S. cerevisiae deletion strains, locus YMR078C, strain ctf18, hits give low values 0.988 | S. cerevisiae deletion strains, locus YMR223W, strain ubp8, hits give low values 1 | [13] 1.01 | [23] 1.22 | S. cerevisiae deletion strains, locus YNL067W, strain RPL9B, hits give low values 1.01 | S. cerevisiae deletion strains, locus YNL128W, strain TEP1, hits give low values 1.04 | [14] 0.997 | [32] 0.934 | S. cerevisiae deletion strains, locus YNL233W, strain BNI4, hits give low values 0.97 | S. cerevisiae deletion strains, locus YNL250W, strain rad50, hits give low values 1 | S. cerevisiae deletion strains, locus YNL271C, strain bni1, hits give low values 0.992 | S. cerevisiae deletion strains, locus YNL298W, strain CLA4, hits give low values 0.993 | S. cerevisiae deletion strains, locus YNL307C, strain MCK1, hits give low values 0.926 | S. cerevisiae deletion strains, locus YNR052C, strain pop2, hits give low values 1 | [16] 0.921 | S. cerevisiae deletion strains, locus YOL012C, strain htz1 0.873 | S. cerevisiae deletion strains, locus YOL147C, strain pex11, hits give low values 1 | S. cerevisiae deletion strains, locus YOR061W, strain CKA2, hits give low values 1 | S. cerevisiae deletion strains, locus YOR069W, strain VPS5, hits give low values 1.01 | S. cerevisiae deletion strains, locus YOR136W, strain idh2, hits give low values 1 | S. cerevisiae deletion strains, locus YOR144C, strain elg1, hits give low values 1 | S. cerevisiae deletion strains, locus YOR184W, strain ser1, hits give low values 0.974 | [33] 1.03 | S. cerevisiae deletion strains, locus YOR316C, strain cot1, hits give low values 0.992 | [17] 1 | [34] 1.06 | S. cerevisiae deletion strains, locus YPR119W, strain clb2, hits give low values 0.994 | S. cerevisiae deletion strains, locus YPR141C, strain kar3, hits give low values 1 | S. cerevisiae deletion strains, locus YPR163C, strain tif3, hits give low values 1.01 | S. cerevisiae deletion strains, locus YPR167C, strain met16, hits give low values 1 | S. cerevisiae deletion strains, strain wtn01, hits give low values 0.996 | S. cerevisiae strains, strain wild type, hits give low values 1

C[C@]12CC[C@@H]3c4ccc(O)cc4CC[C@H]3[C@@H]1CC[C@@H]2O
inactive: [1] 1 | [19] 1.01 | [20] 1.01 | [4] 1.01 | [21] 1.01 | [22] 1.02 | [6] 0.999 | [10] 1.01 | [14] 0.948 | [24] 1.01 | [25] 1.03 | [26] 1.03 | [27] 0.899
